Reference: PubChem BioAssay AID1159580 (chemical genetic matrix, 2015)
Several values for one entry are separate records, joined by “and”; a condition that tells them apart may be missing. Identical values can stand only once. The campaign covered roughly 5,500 compounds. About 2,000 (36%) were called active. Inconclusive results (about 18%) are left out. Cut-off read from the data, not from the text of the source: active = normalized growth mostly below about 0.91 (no sharp cut-off); inconclusive = no clear call, values can overlap the other calls; inactive = mostly above about 0.92. The list shows a part of the results.

Assay: chemical genetic growth profiling, strain panel (AID 1159580);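 note: tested at 20 µM; growth read once vehicle control cultures reached saturation at 30 °C; 1 = growth at the plate median or of vehicle wells; lower values mean less growth of the strain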
Details: S. cerevisiae deletion strains, growth OD

Measured: normalized growth

COc1cc(C)c2c(c1C=O)Oc1c(c(C)c(O)c3c1C(O)OC3=O)OC2=O (stereo not drawn)
inactive: locus YAL013W, strain DEP1, hits give low values 1 | locus YAL021C, strain ccr4, hits give low values 1.01 | locus YAL026C, strain drs2, hits give low values 1.02 | locus YAL030W, strain snc1, hits give low values 1.02 | locus YBL061C, strain skt5, hits give low values 1.02 | locus YBR009C, strain hhf1, hits give low values 1.03 | locus YBR021W, strain FUR4, hits give low values 1.01 | locus YBR023C, strain chs3, hits give low values 1.05 | locus YBR171W, strain sec66, hits give low values 1.02 | locus YBR229C, strain ROT2, hits give low values 0.949 | locus YBR231C, strain swc5, hits give low values 1.01 | locus YBR279W, strain paf1, hits give low values 1.01 | locus YCL011C, strain gbp2, hits give low values 1.03 | locus YCL016C, strain dcc1, hits give low values 1.03 | locus YCL029C, strain bik1, hits give low values 0.984 | locus YCL061C, strain MRC1, hits give low values 1.02 | locus YCL069W, strain vba3, hits give low values 1.01 | locus YCR088W, strain abp1, hits give low values 1.01 | locus YDL005C, strain med2, hits give low values 0.946 | locus YDL035C, strain GPR1, hits give low values 0.965 | locus YDL040C, strain nat1, hits give low values 1.01 | locus YDL074C, strain BRE1, hits give low values 0.959 | locus YDL101C, strain DUN1, hits give low values 0.99 | locus YDL185W, strain tfp1, hits give low values 0.972 | locus YDL192W, strain arf1, hits give low values 0.984 | locus YDR001C, strain nth1, hits give low values 1.01 | locus YDR069C, strain doa4, hits give low values 1 | locus YDR101C, strain arx1, hits give low values 0.981 | locus YDR137W, strain rgp1, hits give low values 1.06 | locus YDR150W, strain NUM1, hits give low values 0.994 | locus YDR159W, strain sac3, hits give low values 1.02 | locus YDR162C, strain NBP2, hits give low values 0.941 | locus YDR195W, strain ref2 0.924 | locus YDR297W, strain sur2, hits give low values 1.01 | locus YDR318W, strain mcm21, hits give low values 1 | locus YDR334W, strain swr1, hits give low values 1 | locus YDR335W, strain msn5, hits give low values 1.01 | locus YDR388W, hits give low values 0.997 | locus YDR392W, strain spt3, hits give low values 1 | locus YDR502C, strain sam2, hits give low values 1.04 | locus YEL003W, strain gim4, hits give low values 1.02 | locus YEL037C, strain rad23, hits give low values 1.02 | locus YEL061C, strain CIN8 (second series), hits give low values 1 | locus YEL061C, strain CIN8, hits give low values 0.974 | locus YER015W, strain faa2, hits give low values 1.01 | locus YER016W, strain bim1, hits give low values 1.02 | locus YER110C, hits give low values 0.981 | locus YER111C, strain swi4, hits give low values 1.01 | locus YER155C, strain BEM2 (second series), hits give low values 1.02 | locus YER155C, strain BEM2, hits give low values 0.995 | locus YER167W, strain BCK2, hits give low values 0.986 | locus YFR010W, strain ubp6, hits give low values 1.02 | locus YGL078C, strain dbp3, hits give low values 1.02 | locus YGL086W, strain mad1, hits give low values 1.01 | locus YGL167C, strain pmr1, hits give low values 1.01 | locus YGL173C, strain kem1, hits give low values 1.03 | locus YGL227W, strain vid30, hits give low values 1.02 | locus YGL240W, strain doc1, hits give low values 1.08 | locus YGL248W, strain PDE1, hits give low values 1.02 | locus YGL253W, strain hxk2, hits give low values 1.02 | locus YGR135W, strain pre9, hits give low values 1.06 | locus YGR252W, strain gcn5, hits give low values 1.05 | locus YHR013C, strain ard1, hits give low values 1.05 | locus YHR027C, strain rpn1, hits give low values 1.01 | locus YHR030C, strain SLT2, hits give low values 0.992 and 0.99 | locus YHR079C, strain IRE1 (second series), hits give low values 0.991 | locus YHR079C, strain IRE1, hits give low values 0.994 | locus YHR094C, strain hxt1, hits give low values 0.982 | locus YHR129C, strain ARP1, hits give low values 0.984 | locus YHR142W, strain chs7, hits give low values 1.05 | locus YHR200W, strain rpn10, hits give low values 0.999 | locus YIL066C, strain RNR3, hits give low values 0.97 | locus YIL073C, strain SPO22, hits give low values 1.06 | locus YIL125W, strain kgd1, hits give low values 0.984 | locus YIR030C, strain dcg1, hits give low values 0.982 | locus YJL092W, strain hpr5, hits give low values 1.01 | locus YJL095W, strain BCK1 (second series), hits give low values 1.02 | locus YJL095W, strain BCK1, hits give low values 1.08 and 0.976 | locus YJL115W, strain asf1, hits give low values 1 | locus YJL129C, strain trk1, hits give low values 1.03 | locus YJL134W, strain LCB3, hits give low values 0.986 | locus YJL154C, strain vps35, hits give low values 1.02 | locus YJL164C, strain tpk1, hits give low values 1.03 | locus YJL166W, strain qcr8, hits give low values 1.03 | locus YJL168C, strain set2, hits give low values 0.993 | locus YJL187C, strain SWE1 (second series), hits give low values 0.988 | locus YJL187C, strain SWE1, hits give low values 1.02 | locus YJR066W, strain TOR1, hits give low values 0.919 | locus YKL009W, strain mrt4, hits give low values 0.948 | locus YKL068W, hits give low values 0.983 | locus YKL085W, strain MDH1 (second series), hits give low values 0.968 | locus YKL085W, strain MDH1, hits give low values 0.968 | locus YKL160W, strain elf1, hits give low values 1.03 | locus YKL190W, strain CNB1, hits give low values 0.989 | locus YKR001C, strain vps1, hits give low values 0.991 | locus YKR026C, strain gcn3, hits give low values 1.01 | locus YKR091W, strain srl3, hits give low values 1.01 | locus YLL001W, strain dnm1, hits give low values 1.01 | locus YLL026W, hits give low values 1.02 | locus YLL041C, strain sdh2, hits give low values 1.01 | locus YLR027C, strain aat2, hits give low values 1 | locus YLR039C, strain RIC1, hits give low values 1.01 | locus YLR058C, strain SHM2, hits give low values 0.966 | locus YLR102C, strain apc9, hits give low values 0.986 | locus YLR113W, strain HOG1, hits give low values 0.956 | locus YLR221C, strain rsa3, hits give low values 1.03 | locus YLR258W, strain gsy2, hits give low values 1.03 | locus YLR262C, strain YPT6 (second series), hits give low values 1.06 | locus YLR268W, strain sec22, hits give low values 0.975 | locus YLR320W, strain mms22, hits give low values 1.06 | locus YLR330W, strain CHS5, hits give low values 0.983 | locus YLR342W, strain FKS1 (second series), hits give low values 0.99 | locus YLR342W, strain FKS1, hits give low values 1.03 | locus YLR357W, strain rsc2, hits give low values 0.997 | locus YLR370C, strain arc18, hits give low values 1.02 | locus YLR371W, strain rom2, hits give low values 0.972 | locus YLR384C, strain iki3, hits give low values 1.01 | locus YLR418C, strain cdc73, hits give low values 1.05 | locus YML016C, strain PPZ1, hits give low values 0.985 | locus YML032C, strain rad52, hits give low values 0.985 | locus YML120C, strain ndi1, hits give low values 1.02 | locus YML124C, strain tub3, hits give low values 0.996 | locus YMR058W, strain fet3, hits give low values 0.996 | locus YMR078C, strain ctf18, hits give low values 0.995 | locus YMR125W, strain sto1, hits give low values 0.999 | locus YMR129W, hits give low values 1.01 | locus YMR205C, strain PFK2, hits give low values 1.03 | locus YMR223W, strain ubp8, hits give low values 1 | locus YMR231W, strain pep5, hits give low values 1.02 | locus YMR307W, strain GAS1, hits give low values 0.922 | locus YNL067W, strain RPL9B, hits give low values 1 | locus YNL071W, strain lat1, hits give low values 1.02 | locus YNL128W, strain TEP1, hits give low values 0.918 | locus YNL183C, strain NPR1, hits give low values 0.935 | locus YNL209W, strain ssb2, hits give low values 1 | locus YNL233W, strain BNI4, hits give low values 1.02 | locus YNL248C, strain rpa49, hits give low values 1.05 | locus YNL250W, strain rad50, hits give low values 0.984 | locus YNL271C, strain bni1, hits give low values 0.989 | locus YNL298W, strain CLA4, hits give low values 0.987 | locus YNL307C, strain MCK1, hits give low values 1 | locus YNL322C, strain KRE1 (second series), hits give low values 1.01 | locus YNR049C, strain mso1, hits give low values 1.02 | locus YNR052C, strain pop2, hits give low values 1.02 | locus YOL012C, strain htz1 0.777 | locus YOL147C, strain pex11, hits give low values 0.991 | locus YOR001W, strain rrp6, hits give low values 1.03 | locus YOR061W, strain CKA2, hits give low values 0.952 | locus YOR069W, strain VPS5, hits give low values 0.992 | locus YOR070C, strain gyp1, hits give low values 1.01 | locus YOR080W, strain dia2, hits give low values 1.02 | locus YOR083W, strain WHI5, hits give low values 1.03 | locus YOR106W, strain vam3, hits give low values 1.03 | locus YOR136W, strain idh2, hits give low values 0.987 | locus YOR144C, strain elg1, hits give low values 0.99 | locus YOR184W, strain ser1, hits give low values 0.959 | locus YOR231W, strain MKK1, hits give low values 0.975 | locus YOR265W, strain rbl2, hits give low values 1.01 | locus YOR270C, strain vph1, hits give low values 1.15 | locus YOR290C, strain snf2, hits give low values 1.01 | locus YOR316C, strain cot1, hits give low values 1 | locus YPL051W, strain arl3, hits give low values 1.04 | locus YPL055C, strain LGE1, hits give low values 0.899 | locus YPL078C, strain atp4, hits give low values 1.03 | locus YPL106C, strain sse1, hits give low values 1.02 | locus YPL240C, strain hsp82, hits give low values 1.01 | locus YPL241C, strain CIN2, hits give low values 0.995 | locus YPL256C, strain CLN2, hits give low values 0.974 | locus YPR119W, strain clb2, hits give low values 1 | locus YPR141C, strain kar3, hits give low values 0.979 | locus YPR163C, strain tif3, hits give low values 1 | locus YPR167C, strain met16, hits give low values 1.02 | strain wtn01, hits give low values 0.976
